The full list was thinned out, with hits kept by preference.
CHX counter: counter-screen for Shiga toxin inhibitors: cycloheximide protein synthesis inhibition; 12% of 300,000 active; cell reporter, cycloheximide protein synthesis inhibition counterscreen; max response, %; in the data active = max response mostly above about 13%, no sharp cut-off; inactive = mostly below about 14%; also: read at 38.3 µM for the half of the compounds with a filed dose; 0% is about no effect
Shiga toxin inh: inhibitors of Shiga toxin in Vero cells; Vero cells, Shiga toxin protein synthesis inhibition reporter; inhibition, % at 38.7 µM; 9.2% of 290,000 active; AID 2315; in the data active = inhibition mostly above about 28%, no sharp cut-off; inactive = mostly below about 43%; also: 0% is about no effect
AmpC no deterg: blocks E. coli AmpC beta-lactamase in detergent-free assay; Potency, µM (top dose mostly 57.1 µM), inactives show at the highest dose activity change, negative = inhibition, most hits filed as inhibitors; AmpC nitrocefin hydrolysis, absorbance 480 nm, 0.0001% Triton; 0.52% of 330,000 active; AID 485341; P00811;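 also: potency is read from the fitted curve at half-maximal effect; plate controls were no compound for no effect and no enzyme for full effect; nearly all actives have a fitted effect of over 20% in size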
Target sequence (P00811 whole entry, looked up): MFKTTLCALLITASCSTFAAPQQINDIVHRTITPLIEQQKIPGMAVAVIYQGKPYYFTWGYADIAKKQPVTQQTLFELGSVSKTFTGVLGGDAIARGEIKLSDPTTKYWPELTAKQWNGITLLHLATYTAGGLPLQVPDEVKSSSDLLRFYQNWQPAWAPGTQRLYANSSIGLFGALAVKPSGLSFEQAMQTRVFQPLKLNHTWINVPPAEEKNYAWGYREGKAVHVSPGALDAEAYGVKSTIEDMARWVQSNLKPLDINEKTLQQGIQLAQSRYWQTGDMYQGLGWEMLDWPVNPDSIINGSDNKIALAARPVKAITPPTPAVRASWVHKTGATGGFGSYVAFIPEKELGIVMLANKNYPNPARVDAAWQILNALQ
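AmpC (5.3 nM in the dispensed reagent) in 20 mM phosphate pH 7.0 with 0.01% (detergent screen) or 0.0001% Triton X-100 was preincubated with compounds for 15 min at room temperature. Nitrocefin was then added from an 800 uM solution, and hydrolysis was followed at 480 nm.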
NS1 function inh: inhibitors of influenza NS1 protein function; Potency, µM (titrated, usually from 46.1 µM), without a hit: top-dose activity, positive = more growth; 0.4% of 270,000 active; calls by dose curve; also: potency is read from the fitted curve at half-maximal effect; actives are rising curves; nearly all actives have a fitted effect of over 50% in size
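A cell-based growth assay was used: compounds that relieve NS1-induced slow growth of budding yeast raise OD600. Assay medium was yeast nitrogen base with ammonium sulphate and -URA supplement, pH 6.0, with 2% galactose.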
AmpC inh detg: blocks E. coli AmpC beta-lactamase in detergent assay; P00811; AmpC hydrolysis of nitrocefin, absorbance 480 nm, 0.01% Triton; Potency, µM (series often up to 114 µM), without a hit: at the top dose activity change, negative = inhibition, most hits filed as inhibitors; 0.041% of 370,000 active; AID 485294;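 also: potency is read from the fitted curve at half-maximal effect; 0% = no-compound wells and -100% = no-enzyme wells; nearly all actives have a fitted effect of over 25% in size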
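20 mM phosphate pH 7.0 + 0.01% (detergent screen) or 0.0001% Triton X-100; 5.3 nM AmpC reagent; cpd preinc 15 min RT; nitrocefin (800 uM stock) to start; A480 q20 s × 4 min; Activity was normalised to no-enzyme and no-compound control wells.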
* marks the source's active call; other numbers are inactive results; ? = inconclusive; . = not tested or not shown; + = active, no number. Unless noted, calls follow the shape of the dose curve; as a rule, active = well fitted curve in the direction sought with a large enough effect; inconclusive = small, poorly fitted or top-dose-only effect, or another doubt; inactive = no such curve, though single readings can be large; an effect the other way counts as inactive or inconclusive.

SMILES | CHX counter | Shiga toxin inh | AmpC no deterg | NS1 function inh | AmpC inh detg
CCOc1ccccc1NS(=O)(=O)c1c(C(=O)OC)sc2cccc(F)c12 | . | . | . | . | 1%
CC1(C)CC(=O)C=C(NNC(=O)c2ccccc2)C1 | 24* | + | -34% | 21% | 6%
COc1ccc(-n2cc3c(c2-c2cccc(Br)c2)c(=O)n(C)c(=O)n3C)cc1OC | . | . | . | . | 23%
O=C(CCn1c(=O)c2sccc2n(Cc2cccc(F)c2)c1=O)NCc1ccc2c(c1)OCO2 | . | . | . | . | 16%
O=C(NN1C(=O)c2ccccc2C1=O)c1ccc2c(c1)C(=O)N(CC1CCCO1)C2=O (configuration not stated) | 19* | 44* | -21% | -1% | 4%
Cc1ccc(C(=O)Nc2cccc3ccccc23)cc1 | 29* | 35* | -21% | -5% | -15%
CC(C)c1cc(C(=O)NCc2ccco2)no1 | 42* | 66* | ? | ? | 1%
CC(C)(C)c1cc(C(=O)N/N=C/c2ccc(-c3ccccc3[N+](=O)[O-])o2)n[nH]1 | 26* | 45 | -50% | 16% | 0%
COc1ccccc1NC(=O)Nc1cccnc1 | 12 | 30 | -22% | -1% | 0%
Cc1c2c(nc3c(C(=O)NC4CC4)cnn13)CCCC2 | 35* | 113* | -2% | -18% | 2%
NCCSCCC(=O)O | . | . | . | -6% | .
CC(C)(CO)CNC(=O)CCc1nnc(-c2ccc(-c3ccccc3)cc2)o1 | 25* | 60* | 100% | -5% | -10%
CCOC(=O)CN(C)C(=O)CCc1nnc(-c2ccc(-c3ccccc3)cc2)o1 | 13* | 35 | 104% | -33% | ?
Nc1ccccc1-c1nc2ccccc2[nH]c1=O | 58* | 80* | -10% | 0% | -13%
COc1cccc2sc(Nc3nnc(-c4ccccc4Cl)o3)nc12 | 0 | -3 | 82% | -127% | ?
O/N=C/c1cc(Br)cc(Br)c1OCc1ccccc1 | -4 | 0 | -21% | 5% | ?
CCc1nnc(NC(=O)c2sc3nc4c(cc3c2N)CCCCCC4)s1 | 13* | 59 | 41% | -1% | -4%
CN1C(=O)C(=Cc2ccc(N3CCOCC3)o2)C(=O)N(C)C1=S | -3 | -7 | -15% | 5% | 0%
COc1cc(CO)ccc1OCC(=O)Nc1ccc(Br)cc1 | 21* | 96* | 1% | -3% | 4%
O=S(=O)(Nc1ccc(-c2nc3cccnc3s2)cc1)c1cccs1 | 28* | 36 | -50% | 11% | ?
O=C(Nc1ccccn1)c1ccc(COc2ccccc2Cl)o1 | 30* | 89* | -24% | 3% | 3%
Cc1ccc(S(=O)(=O)Nc2cc3c4c(c2)CCN4C(=O)CC3)cc1 | . | . | -5% | . | ?
CN(C)CCCNc1cc(O)c2ncccc2c1 | . | . | -7% | . | ?
COC(=O)c1ccc(OCCOc2ccccc2)cc1 | 22* | 59* | -4% | -4% | 0%
CCCC(=O)Nc1nnc(-c2ccc3c(c2)OCCO3)o1 | 31* | 58* | 3% | . | ?
SMILES | CHX counter | Shiga toxin inh | AmpC no deterg | NS1 function inh | AmpC inh detg
Cc1nn(CC(=O)Nc2cccc(C(F)(F)F)c2)c(=O)c2nn(-c3ccccc3)c(C)c12 | . | . | . | . | 18%
CC(C)(C)c1nnc(NC(=O)NS(=O)(=O)c2ccccc2)s1 | 23* | 29 | 6% | 0% | -12%
CN(Cc1nnc(-c2ccc(F)cc2)o1)c1ccccc1 | 32* | 71* | -5% | -4% | 3%
O=C(c1ncc[nH]1)c1cccs1 | 29* | 24 | -2% | -5% | 7%
O=C1NC(=O)N(Cc2ccc(F)cc2)C(=O)/C1=C/c1cccs1 | -1 | 20 | -49% | . | -10%
Cc1ccccc1N=Nc1c(N)n[nH]c1N | 9 | 9 | -27% | 24% | ?
CSc1ccc(-c2nnc(NC(=O)c3ccc4c(c3)OCCO4)o2)cc1 | . | . | . | . | 0%
Cc1ccc2c(c1)c1ncnc(N3CCOCC3)c1n2C | 28* | 94* | 36% | -42% | ?
CC(=O)c1ccc(N2CCN(S(=O)(=O)c3ccc4[nH]c5c(c4c3)CCCC5)CC2)cc1 | . | . | . | . | 2%
Cc1ccc(C(=O)Nc2ccc(-c3nc4ccccc4s3)c(O)c2)c(C)c1 | . | . | . | . | 1%
Brc1ccc(OCCCOc2cccc3cccnc23)cc1 | 12 | . | 8% | -84% | ?
O=C(c1cc2cc(Cl)ccc2o1)N1CCCC1 | 49* | 89* | 3% | -14% | 1%
CN(c1cccc(NC(=O)c2ccc(C(C)(C)C)cc2)c1)S(C)(=O)=O | 43* | 42 | 28% | 1% | -9%
O=C1CN(C(=O)c2ccc(S(=O)(=O)N3CCCCC3)cc2)C(c2ccc(F)cc2)c2cc(Br)ccc2N1 (configuration not stated) | . | . | . | . | -6%
O=C(Nc1ccc2nc3n(c(=O)c2c1)CCCCC3)c1ccccn1 | 36* | 59* | -7% | -113% | -9%
COc1ccc(NC(=O)N2CCC3(CC2)OCCO3)cc1 | 27* | 35 | -5% | 0% | 4%
Cc1cc(C)c(S(=O)(=O)NCCc2cc3c(C)ccc(C)c3[nH]c2=O)c(C)c1 | . | . | . | . | 15%
COC(=O)c1ccc(NC(=O)CSc2nccn2Cc2ccc(Cl)cc2)cc1 | . | . | . | . | 4%
CCOc1ccc(OCC)c(NS(=O)(=O)c2cc(-c3cc(C)no3)ccc2C)c1 | . | . | . | . | 6%
CCN(CCn1cccn1)C(=O)CCc1nnc(C2(c3ccc(Cl)cc3)CCC2)o1 | 41* | 92* | 167% | -1% | 3%
O=C(O)CNC(=O)c1nc(-c2ccccc2)n(-c2ccccc2)n1 | -1 | 27 | -22% | -7% | -3%
C/C(CC(=O)Nc1ccccn1)=N\NC(=O)Cc1cccc2ccccc12 | 0 | -1 | -19% | 16% | 2%
O=C(OCCCOC(=O)c1ccc(O)cc1)c1ccc(O)cc1 | 2 | 13 | -44% | -19% | -5%
Cc1nnc(-c2ccc(N3CCCCCC3)c([N+](=O)[O-])c2)o1 | 15* | 50* | 51% | -6% | -4%
CCOC(=O)c1cc2sccc2n1CC(=O)c1ccc2c(c1)OCCO2 | 11 | 48 | -24% | -12% | -10%
SMILES | CHX counter | Shiga toxin inh | AmpC no deterg | NS1 function inh | AmpC inh detg
Cc1ccc(NCc2ccccc2O)cc1C | 33* | 102* | -24% | . | 6%
COc1ccccc1C1/C(=C(\O)c2ccc3c(c2)OCCO3)C(=O)C(=O)N1CCCn1ccnc1 (configuration not stated) | 32* | 72* | 0% | -11% | -3%
COc1ccc(NC(=O)c2ccc3c(=O)n4c(nc3c2)CCCCC4)cc1 | 21* | 29 | -14% | -2% | -5%
C/C(=N/NC(=O)Cc1cccc2ccccc12)c1cccs1 | 2 | -13 | -17% | 17% | -14%
O=C(CSc1ncccc1-c1nc2ccccc2[nH]1)N1CCc2ccccc21 | 85* | 26 | -21% | 12% | ?
COc1cc(NC(=O)c2cc3ccccc3o2)ccc1NC(=O)c1ccco1 | -5 | -2 | -18% | -4% | -2%

Compound activity from PubChem BioAssay.
